PubChem BioAssay (NCATS)
Inconclusive results are not listed. Calls of active or inactive are those of the source. Calls come from the whole dose curve; as a rule, active = well fitted inhibition curve with a large enough effect; inconclusive = small, poorly fitted or top-dose-only effect; inactive = flat fitted curve, though single readings scatter.

System: ECU
Experiment: qHTS profiling for inhibitors of Plasmodium falciparum proliferation (AID 504749); note: nearly all actives have a fitted effect of over 60% in size;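 for activity, negative = inhibition: 0% = DMSO vehicle and full inhibition = artemisinin control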
Settings: P. falciparum in erythrocytes, SYBR Green DNA, 72 h; series mostly up to 28.7 µM; activity, negative = inhibition: at the top concentration
Outline: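 Infected RBCs, 0.3% parasitemia/2.5% Hct final; cpd 72 h, 37 C, 5% CO2; lysis buffer with saponin/triton/SYBR Green I, o/n RT dark; FI 485/535; norm. to artemisinin (0.29 uM) and DMSO.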
Potency is the fitted concentration of half-maximal effect.

Question: With `COc1ccccc1N1CCN(CCCC(=O)c2ccc(F)cc2)CC1` as the compound, how does the “activity, negative = inhibition” value read?
Answer: -3.37% (inactive)

Question: With `Cn1cc(NC(=O)c2cc(NC(=O)c3cc(NC=O)cn3C)cn2C)cc1C(=O)NCCC(=N)N` as the compound, how does the Potency read?
Answer: 10 µM (active)

Question: Which “activity, negative = inhibition” value does the source give for `CCCCCc1ccc(C)cc1O` here?
Answer: -22.6% (inactive)

Question: With `CCCCCCCCCCCCCCCCOCCOCCOCCOCCOCCOCCOCCOCCOCCOCCOCCOCCOCCOCCOCCOCCOCCOCCOCCOCCO` as the compound, how does the Potency read?
Answer: 1.26 µM (active)

Question: With `C=CCN1CCCC1CNC(=O)c1cc(S(N)(=O)=O)cc(OC)c1OC` (centres undefined) as the compound, how does the “activity, negative = inhibition” value read?
Answer: 2.49% (inactive)

Question: How did the Potency turn out when `CC(=O)c1ccc2c(c1)N(CCCN1CCN(CCO)CC1)c1ccccc1S2` was run?
Answer: 12.6 µM (active)

Question: How did the “activity, negative = inhibition” value turn out when `CN(C)CCOc1ccc(/C(=C(/CCCl)c2ccccc2)c2ccccc2)cc1` was run?
Answer: -9.35% (inactive)

Question: With `C[C@]12CCC(=O)C[C@@H]1CC[C@@H]1[C@@H]2CC[C@]2(C)C=CC[C@@H]12` as the compound, how does the “activity, negative = inhibition” value read?
Answer: -22.8% (inactive)

Question: Which “activity, negative = inhibition” value does the source give for `Cc1ccc(S(=O)(=O)O)cc1C` here?
Answer: 4.36% (inactive)

Question: `NCC[C@H](O)C(=O)N[C@@H]1C[C@H](N)[C@@H](O[C@H]2O[C@H](CN)[C@@H](O)[C@H](O)[C@H]2O)[C@H](O)[C@H]1O[C@H]1O[C@H](CO)[C@@H](O)[C@H](N)[C@H]1O` was tested. Which “activity, negative = inhibition” value did it give?
Answer: 1.88% (inactive)

Question: How did the “activity, negative = inhibition” value turn out when `CN(C)c1ccc(C(=C2C=CC(=[N+](C)C)C=C2)c2c(O)c(S(=O)(=O)[O-])cc3cc(S(=O)(=O)O)ccc23)cc1` was run?
Answer: -3.18% (inactive)

Question: With `COC(=O)CCC[N+](C)(C)C` as the compound, how does the “activity, negative = inhibition” value read?
Answer: 15.2% (inactive)

Question: `C#C[C@]1(O)CC[C@@H]2[C@H]3CCC4=CC(=O)CC[C@H]4[C@H]3C(=C)C[C@@]21CC` was tested. Which “activity, negative = inhibition” value did it give?
Answer: -6.3% (inactive)

Question: Which “activity, negative = inhibition” value does the source give for `CC(C)C1=CC2=CC[C@@H]3[C@](C)(CCC[C@@]3(C)C(=O)O)[C@H]2CC1` here?
Answer: -12.9% (inactive)

Question: With `O=C(CCCN1CCC(C(=O)c2ccc(F)cc2)CC1)c1ccc(F)cc1` as the compound, how does the “activity, negative = inhibition” value read?
Answer: 4.23% (inactive)

Question: How did the “activity, negative = inhibition” value turn out when `CC(C)NCC(O)COc1ccccc1-n1cccc1` (centres undefined) was run?
Answer: 6.03% (inactive)

Question: With `O=C(CCCN1CCN2CCCC2C1)c1ccc(F)cc1` (centres undefined) as the compound, how does the “activity, negative = inhibition” value read?
Answer: -28.2% (inactive)

Question: With `Cc1ncc(C[n+]2csc(CCO)c2C)c(N)n1` as the compound, how does the “activity, negative = inhibition” value read?
Answer: 2.48% [at 12.8 µM] (inactive)

Question: How did the “activity, negative = inhibition” value turn out when `COc1ccc2nc(NC(=O)Nc3ccccc3)sc2c1` was run?
Answer: -26.5% (inactive)

Question: With `Cc1cc(C(=O)NCCc2ccc(S(=O)(=O)NC(=O)NN3CCCCCC3)cc2)no1` as the compound, how does the “activity, negative = inhibition” value read?
Answer: 1.48% (inactive)

Question: With `N=C(N)c1ccc(/C=C/c2ccc(C(=N)N)cc2O)cc1` as the compound, how does the Potency read?
Answer: 10 µM (active)

Question: For `Cc1c(C)c2c(c(C)c1OC(=O)CCC(=O)O)CC[C@@](C)(CCC[C@H](C)CCC[C@H](C)CCCC(C)C)O2`, which “activity, negative = inhibition” value is on record?
Answer: -3.6% (inactive)

Question: `CC(=O)[O][Al][O]C(C)=O` was tested. Which “activity, negative = inhibition” value did it give?
Answer: 2.68% (inactive)

Question: How did the “activity, negative = inhibition” value turn out when `CC1CC(OC(=O)C(O)c2ccccc2)CC(C)(C)C1` (centres undefined) was run?
Answer: -4.92% (inactive)

Question: Which Potency does the source give for `C=CC[C@@H]1/C=C(\C)C[C@H](C)C[C@H](OC)[C@H]2O[C@@](O)(C(=O)C(=O)N3CCCC[C@H]3C(=O)O[C@H](/C(C)=C/[C@@H]3CC[C@@H](O)[C@H](OC)C3)[C@H](C)[C@@H](O)CC1=O)[C@H](C)C[C@@H]2OC` here?
Answer: 1.26 µM (active)

Question: How did the “activity, negative = inhibition” value turn out when `OCCOCCOCCO` was run?
Answer: 7.5% (inactive)

Question: For `O=C(OCc1ccccc1)c1ccc(O)cc1`, which “activity, negative = inhibition” value is on record?
Answer: 15% (inactive)

Question: Which “activity, negative = inhibition” value does the source give for `CC(/C=C/C=C(\C)C(=O)O[C@@H]1O[C@H](CO[C@@H]2O[C@H](CO)[C@@H](O)[C@H](O)[C@H]2O)[C@@H](O)[C@H](O)[C@H]1O)=C\C=C\C=C(C)\C=C\C=C(/C)C(=O)O[C@@H]1O[C@H](CO[C@@H]2O[C@H](CO)[C@@H](O)[C@H](O)[C@H]2O)[C@@H](O)[C@H](O)[C@H]1O` here?
Answer: 5.26% (inactive)

Question: Which “activity, negative = inhibition” value does the source give for `COC(=O)[C@@H](N)CS` here?
Answer: -3.99% (inactive)

Question: With `O.O.O.O.O.O.O.O=S(=O)([O-])[O-].[Co+2]` as the compound, how does the Potency read?
Answer: 12.6 µM (active)

Question: For `CN(C)CCCSc1ccccc1NC(=O)/C=C/c1ccccc1`, which “activity, negative = inhibition” value is on record?
Answer: -4.95% (inactive)

Question: With `O=P(O)(O)OP(=O)(O)O` as the compound, how does the “activity, negative = inhibition” value read?
Answer: -15.1% (inactive)

Question: For `CCSc1ccc2c(c1)N(CCCN1CCN(C)CC1)c1ccccc1S2`, which “activity, negative = inhibition” value is on record?
Answer: -2.75% [at 12.8 µM] (inactive)

Question: Which “activity, negative = inhibition” value does the source give for `CCCCCCCCCCCCCCCCCC(=O)OC[C@@H](O)[C@H]1OC[C@H](O)[C@H]1O` here?
Answer: -3.75% (inactive)
